# Screening data deposited in PubChem BioAssay by National Center for Advancing Translational Sciences (NCATS).
# NPC1 promoter act – NPC1 promoter activation | 2.4% of 320,000 active | Huh7 NPC1 promoter luciferase reporter, 24 h | Potency, µM (series often up to 9.22 µM), for inactives: at the highest dose activation, most hits filed as activators; note: % of control where 0% means no effect; nearly all actives have a fitted effect of over 60% in size
#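 Huh7 reporter cells (NPC1 promoter driving luciferase) are dosed with compound for 24 h at 37 °C, 5% CO2; luciferase detection reagent is then added and luminescence measured after 10 min at ambient temperature.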
# Luc counter – counter-screen: inhibitors of Kinase-Glo firefly luciferase; Kinase-Glo luciferase, ATP luminescence, 8 min; Potency, µM (highest dose often 38.3 µM), for inactives: at the highest dose activity change, negative = inhibition, usual class: inhibitors; 0.28% of 200,000 active; note: % is set by controls: 0 for no effect and ±100 for the full control effect; nearly all actives have a fitted effect of over 60% in size
#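 Kinase-Glo luciferase light output from ATP and luciferin was measured with 10 uM ATP, within the enzyme's linear range. Buffer: 50 mM imidazole pH 7.2, 50 mM KCl, 7 mM MgCl2, 0.01% Tween 20, 0.05% BSA; luminescence read after 8 min at ambient temperature.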
# SMN2 splice up – SMN2 splice variant enhancement | HEK293 SMN2-luciferase splicing reporter, luminescence, 30-36 h | Potency, µM (top dose mostly 46.1 µM), without a hit: top-dose activity change, positive = activation, most hits filed as activators | 2.8% of 210,000 active | AID 1458; note: % of control where 0% means no effect; nearly all actives have a fitted effect of over 55% in size
#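 HEK293 cells carry an SMN2 minigene-luciferase reporter in which exon 7 inclusion puts luciferase in frame. Cells were seeded at 2000 cells/well, attached for 10-12 hours, then exposed to compounds for 30-36 hours at 37C before ONE-Glo luminescence.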
# ELG1 genotox – genotoxicity induction in ELG1-luciferase HEK293T cells; HEK293T ELG1-luciferase reporter, luminescence, 16 h; Potency, µM (titrated, usually from 46 µM), for the others: top-dose activity change, positive = activation, usual class: activators; 1.3% of 330,000 active; AID 504466; note: % of control where 0% means no effect; nearly all actives have a fitted effect of over 60% in size
#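 Genotoxicity was scored as increased ELG1-luciferase reporter signal, measured by ONE-Glo luminescence (30 min, room temperature). Compound or vehicle exposure of the HEK293T reporter cells lasted 16 hr at 37°C.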
# FLuc counter – counter-screen for miR-21 project: firefly luciferase inhibitors or activators | Potency, µM (titrated, usually from 57.5 µM), for inactives: at the top dose activity change, negative = inhibition, actives largely listed as inhibitors | P08659 | AID 588342 | purified FLuc, Km substrates, luminescence inhibition | 6.9% of 360,000 active;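 note: plate controls were vehicle for no effect and reference inhibitor for full effect; nearly all actives have a fitted effect of over 55% in size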
# Target sequence (P08659 whole entry, looked up): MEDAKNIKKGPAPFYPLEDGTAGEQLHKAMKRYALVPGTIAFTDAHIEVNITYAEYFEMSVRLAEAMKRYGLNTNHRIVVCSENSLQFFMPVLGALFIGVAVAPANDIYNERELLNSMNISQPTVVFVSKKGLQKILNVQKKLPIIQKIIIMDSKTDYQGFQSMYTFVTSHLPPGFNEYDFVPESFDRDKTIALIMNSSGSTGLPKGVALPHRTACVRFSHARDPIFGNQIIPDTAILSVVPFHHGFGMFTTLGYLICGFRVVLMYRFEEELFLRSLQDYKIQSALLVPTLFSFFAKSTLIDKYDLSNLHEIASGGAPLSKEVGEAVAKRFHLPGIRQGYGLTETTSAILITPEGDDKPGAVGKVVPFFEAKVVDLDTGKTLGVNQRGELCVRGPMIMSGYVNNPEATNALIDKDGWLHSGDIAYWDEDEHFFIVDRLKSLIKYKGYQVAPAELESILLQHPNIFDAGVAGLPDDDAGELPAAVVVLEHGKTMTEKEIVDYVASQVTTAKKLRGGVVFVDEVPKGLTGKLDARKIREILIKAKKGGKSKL
#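 Biochemical qHTS of compounds, final roughly 60 µM downward over six points, against 10 nM purified firefly luciferase using Km concentrations of substrates (10 uM D-luciferin, 10 uM ATP) in Tris acetate pH 7.5 buffer; luminescence output.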
# Rab9 promoter act – activators of Rab9 promoter | Huh7 Rab9 promoter-luciferase reporter, luminescence, 24 h | Potency, µM (titrated, usually from 9.22 µM), inactives show at the highest dose activation, negative = inhibition, actives largely listed as activators | 2.8% of 320,000 active | AID 485297; note: % of control where 0% means no effect; nearly all actives have a fitted effect of over 60% in size
#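 Stable Rab9-luc Huh7, 1500 cells/well, 2 h settle; cmpd in DMSO, 24 h, 37 °C/5% CO2; luciferase reagent 10 min RT; luminescence.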
# Starred values were filed as active, the others as inactive; u = inconclusive; x = not tested or not shown; [ ] = remark or other dose. Sampled rows, rich in hits. Any-hit rate of the full collection: about 7.5%. Calls come from the whole dose curve; as a rule, active = well fitted curve in the direction sought with a large enough effect; inconclusive = small, poorly fitted or top-dose-only effect, or another doubt; inactive = no such curve, though single readings can be large; an effect the other way counts as inactive or inconclusive. Potency is the fitted concentration of half-maximal effect.
SMILES,NPC1 promoter act,Luc counter,SMN2 splice up,ELG1 genotox,FLuc counter,Rab9 promoter act
Cc1ccc2cc(CCNC(=O)CCCc3ccccc3)c(=O)[nH]c2c1,1%,x,x,0%,-1%,-3%
O=C(COC(=O)c1cccnc1Cl)c1ccccc1,13%,-25%,15%,u,2.7µM*,3%
Cc1ccc(O)c(C=Nc2ccc3[nH]ncc3c2)c1,5%,-3%,23%,-3%,19µM*,-6%
N[C@@H](CO)C(=O)NNCc1ccc(O)c(O)c1O,x,1%[17.1 µM],-6%[20.6 µM],x,x,x
CC(=O)Oc1oc(-c2ccccc2)nc1C=Nc1ccc(N(C)C)cc1,0%,x,x,-6%,2%,0%
O=C(CSc1nc(-c2ccccc2Cl)ns1)NCc1ccco1,2%,-4%,-7%,0%,u,0%
Cc1cc(C)nc(Nc2n[nH]c(C)n2)n1,-5%,-1%,x,-2%,-2%,-3%
O=C(/C=C/c1ccc(Cl)cc1)NC(=S)Nc1ccc(CN2CCOCC2)cc1,-11%,-1%,x,u,0%,-2%
Cc1nc2cc(-c3ccc(Cl)cc3)nn2c(NCCN(C)C)c1C,u,3%,x,u,13µM*,24%
COc1cccc(NC(=O)N2CCc3ccccc3C2)c1,4µM*,x,x,u,17µM*,2.8µM*
COC(=O)[C@H](Cc1c[nH]c2ccccc12)NC(=O)NCc1ccc(OC)c(OC)c1,-3%,x,x,1%,-3%,4%
Nc1nc(-c2c[nH]c3ccccc23)cs1,12%,-7%,u,-2%,u,u
COCC(=O)Nc1nc2ccccc2s1,x,-3%,20%,x,u,x
OC1(C(F)(F)F)CC(c2ccc3ccccc3c2)=NO1 (centres undefined),3%,x,x,u,19µM*,-2%
Cc1cc(C(=O)COC(=O)c2ccc(O)cc2)c(C)n1Cc1ccco1,3.5µM*,-4%,22µM*,u,3.4µM*,2.5µM*
COc1ccc(OCCSc2nc3nc(C)cc(C)n3n2)cc1,-2%,-2%,-3%,2%,-7%,-3%
O=C(Cn1c(=O)oc2cc(S(=O)(=O)N3CCCCC3)ccc21)NCc1ccc(Cl)cc1,x,x,-42%,x,-13%,x
Cc1cc2ccccc2n2c(SCC(=O)Nc3cccc(C(F)(F)F)c3)nnc12,x,x,2%,x,-5%,x
CCN(CC)c1ccc2c(O)cc(=O)oc2c1,0%,3%,7%,3%,12µM*,1%
Cn1c(=O)c(C(=O)NCc2ccc(F)cc2)c(O)c2ccccc21,-2%,x,x,0%,-15%,6%
Cc1ccc2cccc(OCC(=O)Nc3cccc(S(=O)(=O)N4CCCC4)c3)c2n1,-2%,x,x,-12%,0%,-3%
COc1cccc(N2CCN(C(=O)c3ccc4nc(N5CCCCC5)sc4c3)CC2)c1,u,2%,-22%,u,19µM*,u
C=CCSc1nnc(NC(=O)C23CC4CC(CC(NC(C)=O)(C4)C2)C3)s1,-2%,x,x,-14%,0%,-4%
Cc1ccnc(NC(=O)c2ccc(Cl)c(S(=O)(=O)N3CCCC3)c2)c1,u,x,x,u,19µM*,u
COc1ccc(C2(C)NC(=O)N(CC(=O)Nc3ccc(Br)cc3F)C2=O)cc1OC (centres undefined),-1%,x,x,-5%,6%,-3%
SMILES,NPC1 promoter act,Luc counter,SMN2 splice up,ELG1 genotox,FLuc counter,Rab9 promoter act
Cc1nnsc1C(=O)NNC(=O)c1ccc(C(F)(F)F)cc1,9%,x,x,5%,17µM*,9%
O=C(CSc1nnc(Nc2ccccc2)s1)NN1C(=O)NC2(CCCCC2)C1=O,3%,10%,-6%,1%,19µM*,-6%
CC(=O)OC(C(=O)c1ccccc1)c1ccccc1 (centres undefined),x,x,-5%,x,x,x
COc1ccc(NC(=O)/C=C/c2ccc(F)cc2)cn1,u,-1%,u,12%,11µM*,u
O=C(O)CN1C(=O)/C(=C/c2cccc(Cl)c2)Oc2ccccc21,-5%,x,x,-1%,13µM*,3%
COc1ccccc1N1CCN(C(=O)c2ccc(Nc3nc4ccccc4n4nnnc34)cc2)CC1,x,x,2%,x,-4%,x
Cc1noc(Cn2c(=O)c3ccccc3n(CC(=O)Nc3ccccc3C(F)(F)F)c2=O)n1,x,x,x,x,-5%,x
Cc1[nH]n(-c2ccccc2)c(=O)c1N=Nc1ccc(C(=O)O)cc1,23%,x,x,12%,7.6µM*,28%
CCOCCCN(C(=O)c1snc(C(N)=O)c1N)C(C(=O)NCCC(C)C)c1ccc(Cl)cc1 (centres undefined),-1%,x,x,0%,1%,-3%
O=C(Nc1cccc(Cl)c1)c1nc[nH]c1C(=O)N1CCc2ccccc2C1,-2%,x,x,5%,-1%,-1%
COc1ccc(C(=O)CCC(=O)N2CCN(c3ccc(C)cc3)C(C)C2)cc1 (centres undefined),-5%,x,x,-5%,-2%,1%
Cn1c(/C=N/Nc2nc3ccccc3[nH]2)nc2ccccc21,u,-6%,4µM*,1.2µM*,1.5µM*,3.5µM*
COc1cccc(C(=O)NCC(=O)N/N=C/c2ccc3c(c2)OCO3)c1,3%,x,x,6%,24µM*,1%
Cn1c(NCCO)nc2c1c(=O)n(Cc1cccc(F)c1)c(=O)n2C,x,x,-13%,x,-1%,x
Cc1c(CC(=O)NCC(C)C)c(=O)oc2cc3c(cc12)CCC(C)(C)O3,-6%,x,x,1%,u,26%
O=C(NCCN1CCOCC1)Nc1ccc(Cl)cc1,6%,1%,7.1µM*,-5%,-3%,-2%
CN(C)C(=O)c1ccc(COc2ccccc2Br)o1,u,-4%,8.9µM*,21µM*,19µM*,u
FC(F)(F)c1nc2cc3nc4ccccc4[nH]c3cc2n1,u,x,x,0%,24µM*,u
COc1ccc(-c2noc(-c3cccc(OC)c3OC)n2)cc1,x,x,13µM*,x,2.4µM*,x
CCOC(=O)c1cc2c(=O)c3ccccc3oc2nc1C,22%,x,x,9.2µM*,6µM*,u
